In PubChem BioAssay AID1159580 (chemical genetic matrix, 2015):
About 2,000 (36%) of roughly 5,500 compounds were called active. Not shown: some 18% with an inconclusive outcome. No stated cut-off is given here; in the data, active means normalized growth mostly below about 0.91 (no sharp cut-off); inconclusive means no clear call, values can overlap the other calls; inactive means mostly above about 0.92. Some of the results follow.

Experiment: chemical genetic growth profiling, strain panel (AID 1159580);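 further: tested at 20 µM; growth read once vehicle control cultures reached saturation at 30 °C; 1 = growth at the plate median or of vehicle wells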
Conditions: S. cerevisiae deletion strains, growth OD

Measured: normalized growth

CCCCCCCCCCCCCC(=O)OC1C(C)C2(O)C(C=C(CO)CC3(O)C(=O)C(C)=CC32)C2C(C)(C)C12OC(C)=O (centres undefined)
inactive: locus YAL013W, strain DEP1, stronger effect = lower value 1 | locus YAL021C, strain ccr4, stronger effect = lower value 0.982 | locus YAL026C, strain drs2, stronger effect = lower value 0.985 | locus YAL030W, strain snc1, stronger effect = lower value 0.991 | locus YBL061C, strain skt5, stronger effect = lower value 0.981 | locus YBR009C, strain hhf1, stronger effect = lower value 0.965 | locus YBR021W, strain FUR4, stronger effect = lower value 0.988 | locus YBR023C, strain chs3, stronger effect = lower value 0.97 | locus YBR171W, strain sec66, stronger effect = lower value 0.981 | locus YBR229C, strain ROT2, stronger effect = lower value 1.02 | locus YBR231C, strain swc5, stronger effect = lower value 0.98 | locus YBR279W, strain paf1, stronger effect = lower value 0.988 | locus YCL011C, strain gbp2, stronger effect = lower value 0.98 | locus YCL016C, strain dcc1, stronger effect = lower value 0.996 | locus YCL029C, strain bik1, stronger effect = lower value 0.996 | locus YCL061C, strain MRC1, stronger effect = lower value 0.987 | locus YCL069W, strain vba3, stronger effect = lower value 0.986 | locus YCR088W, strain abp1, stronger effect = lower value 0.989 | locus YDL005C, strain med2, stronger effect = lower value 0.988 | locus YDL035C, strain GPR1, stronger effect = lower value 1.06 | locus YDL040C, strain nat1, stronger effect = lower value 0.979 | locus YDL074C, strain BRE1, stronger effect = lower value 1.04 | locus YDL101C, strain DUN1, stronger effect = lower value 1.01 | locus YDL134C, strain PPH21, stronger effect = lower value 1.01 | locus YDL185W, strain tfp1, stronger effect = lower value 1.01 | locus YDL192W, strain arf1, stronger effect = lower value 0.997 | locus YDR001C, strain nth1, stronger effect = lower value 0.978 | locus YDR069C, strain doa4, stronger effect = lower value 0.985 | locus YDR101C, strain arx1, stronger effect = lower value 0.996 | locus YDR137W, strain rgp1, stronger effect = lower value 0.97 | locus YDR150W, strain NUM1, stronger effect = lower value 1 | locus YDR159W, strain sac3, stronger effect = lower value 0.969 | locus YDR162C, strain NBP2, stronger effect = lower value 1.03 | locus YDR195W, strain ref2 0.96 | locus YDR297W, strain sur2, stronger effect = lower value 0.985 | locus YDR318W, strain mcm21, stronger effect = lower value 0.985 | locus YDR334W, strain swr1, stronger effect = lower value 0.989 | locus YDR335W, strain msn5, stronger effect = lower value 0.987 | locus YDR388W, stronger effect = lower value 0.99 | locus YDR392W, strain spt3, stronger effect = lower value 0.919 | locus YDR502C, strain sam2, stronger effect = lower value 1 | locus YEL003W, strain gim4, stronger effect = lower value 0.982 | locus YEL037C, strain rad23, stronger effect = lower value 0.978 | locus YEL061C, strain CIN8 (second series), stronger effect = lower value 0.976 | locus YEL061C, strain CIN8, stronger effect = lower value 1.01 | locus YER015W, strain faa2, stronger effect = lower value 0.986 | locus YER016W, strain bim1, stronger effect = lower value 0.98 | locus YER110C, stronger effect = lower value 0.994 | locus YER111C, strain swi4, stronger effect = lower value 0.965 | locus YER155C, strain BEM2 (second series), stronger effect = lower value 0.987 | locus YER155C, strain BEM2, stronger effect = lower value 0.996 | locus YER167W, strain BCK2, stronger effect = lower value 0.988 | locus YFR010W, strain ubp6, stronger effect = lower value 0.977 | locus YGL078C, strain dbp3, stronger effect = lower value 0.99 | locus YGL086W, strain mad1, stronger effect = lower value 0.978 | locus YGL167C, strain pmr1, stronger effect = lower value 0.989 | locus YGL173C, strain kem1, stronger effect = lower value 0.984 | locus YGL227W, strain vid30, stronger effect = lower value 0.979 | locus YGL240W, strain doc1, stronger effect = lower value 0.976 | locus YGL248W, strain PDE1, stronger effect = lower value 1.02 | locus YGL253W, strain hxk2, stronger effect = lower value 0.98 | locus YGR078C, strain PAC10, stronger effect = lower value 1.03 | locus YGR135W, strain pre9, stronger effect = lower value 1.01 | locus YGR229C, strain SMI1, stronger effect = lower value 1.02 | locus YGR252W, strain gcn5, stronger effect = lower value 1.04 | locus YHR013C, strain ard1, stronger effect = lower value 0.934 | locus YHR027C, strain rpn1, stronger effect = lower value 0.994 | locus YHR030C, strain SLT2, stronger effect = lower value 0.995 | locus YHR079C, strain IRE1 (second series), stronger effect = lower value 0.992 | locus YHR094C, strain hxt1, stronger effect = lower value 0.994 | locus YHR129C, strain ARP1, stronger effect = lower value 0.997 | locus YHR142W, strain chs7, stronger effect = lower value 0.952 | locus YHR200W, strain rpn10, stronger effect = lower value 0.989 | locus YIL066C, strain RNR3, stronger effect = lower value 1.01 | locus YIL073C, strain SPO22, stronger effect = lower value 0.986 | locus YIL125W, strain kgd1, stronger effect = lower value 0.991 | locus YIR030C, strain dcg1, stronger effect = lower value 0.994 | locus YJL092W, strain hpr5, stronger effect = lower value 0.984 | locus YJL095W, strain BCK1 (second series), stronger effect = lower value 0.99 | locus YJL095W, strain BCK1, stronger effect = lower value 1 | locus YJL115W, strain asf1, stronger effect = lower value 0.979 | locus YJL129C, strain trk1, stronger effect = lower value 0.962 | locus YJL134W, strain LCB3, stronger effect = lower value 0.992 | locus YJL154C, strain vps35, stronger effect = lower value 0.986 | locus YJL164C, strain tpk1, stronger effect = lower value 1.01 | locus YJL166W, strain qcr8, stronger effect = lower value 0.981 | locus YJL168C, strain set2, stronger effect = lower value 0.993 | locus YJL187C, strain SWE1 (second series), stronger effect = lower value 1.02 | locus YJL187C, strain SWE1, stronger effect = lower value 0.99
